“And” between values parts separate entries of the source, which are not always exact repeats. Equal entries are not always repeated. Results filed as inconclusive are left out. The source made the active and inactive calls. Unless noted, calls come from the whole dose curve; as a rule, active = well fitted curve in the direction sought with a large enough effect; inconclusive = small, poorly fitted or top-dose-only effect, or another doubt; inactive = no such curve, though single readings can be large; an effect the other way counts as inactive or inconclusive.

Assay [1] addresses DNA repair nuclease/redox regulator APEX1 (Homo sapiens) (UniProt P27695). The experiment in a line: qHTS Validation Assay for Inhibitors of the Human Apurinic/apyrimidinic Endonuclease 1 (APE1) (AID 1705;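 note: TAMRA fluorescence gain over two minutes as APE1 cuts a quenched THF abasic duplex; % is set by controls: 0 for no effect and ±100 for the full control effect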). The method, boiled down:
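Fluorogenic double-stranded THF abasic-site substrate (5'-TAMRA/3'-BHQ-2), 50 nM final. Enzyme preincubated with compound 15 min at room temperature, then substrate added. Kinetic fluorescence (ex 525/em 598 nm) read three times at 60 s intervals; activity taken as third-minus-first read difference.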
(Quantitative high-throughput screening tests each substance at several concentrations.)

A short description of assay [2]: Counterscreen for APE1 Inhibitors: Fluorescent Dye Displacement Validation Assay (AID 1707).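 Note: plate controls were ThO with dsDNA and no compound for no effect and ThO without dsDNA for full effect.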 Put shortly:
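Thiazole Orange (250 nM) bound to 50 nM TAMRA-labelled dsDNA with tetrahydrofuran abasic site; displacement by DNA-binding compounds lowers fluorescence. Buffer 50 mM Tris-HCl pH 7.5, 50 mM NaCl, 2 mM MgCl2, 0.01% Tween-20; endpoint read at 480/540 nm.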
(In general: Counterscreens check selectivity or assay interference.)

In assay [3] the target is Endonuclease 4 (Escherichia coli (strain K12)) (UniProt P0A6C1). The assay can be described thus: Counterscreen for APE1 Inhibitors: qHTS Validation Assay for Inhibitors of Endonuclease IV (AID 1708). Note: % is set by controls: 0 for no effect and ±100 for the full control effect. Put shortly:
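2 nM enzyme was preincubated with compounds for 15 min at room temperature in 50 mM Tris-HCl pH 7.5, 50 mM NaCl, 2 mM MgCl2, 1 mM DTT, 0.01% Tween-20. 50 nM THF-abasic TAMRA/BHQ-2 duplex substrate started the reaction.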

Assay [4] can be described thus: qHTS for differential inhibitors of proliferation of Plasmodium falciparum line 7G8 (AID 1815).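 For activity change, negative = inhibition: plate controls were vehicle wells for no effect and reference inhibitor wells for full effect.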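 Note: parasite growth measured after three days of incubation.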 Note: potency is the fitted concentration of half-maximal effect.
The nature of assay [5]: qHTS for differential inhibitors of proliferation of Plasmodium falciparum line GB4 (AID 1816).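 For activity change, negative = inhibition: 0% = vehicle DMSO and -100% = reference inhibitor.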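 Note: parasite growth measured after 72 h incubation.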 Note: potency is the fitted concentration of half-maximal effect. The note with it: Potency: Plasmodium falciparum GB4 proliferation inhibition.
A short description of assay [6]: qHTS for differential inhibitors of proliferation of Plasmodium falciparum line 3D7 (AID 1876). Note: potency is the fitted concentration of half-maximal effect.
Assay [7] in a line: qHTS for differential inhibitors of proliferation of Plasmodium falciparum line D10 (AID 1877).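 For activity change, negative = inhibition: plate controls were vehicle wells for no effect and reference inhibitor wells for full effect.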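 Note: parasites grown with compound for 72 h before DNA staining.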 Note: potency is the fitted concentration of half-maximal effect.
Assay [8] is described as follows: qHTS for differential inhibitors of proliferation of Plasmodium falciparum line Dd2 (AID 1882).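 For activity change, negative = inhibition: compound exposure of 72 h on infected erythrocytes; plate controls were DMSO vehicle for no effect and 0.29 µM artemisinin for full effect.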 Note: nearly all actives have a fitted effect of over 65% in size. Note: potency is the fitted concentration of half-maximal effect. To be noted: Potency: Plasmodium falciparum Dd2 proliferation inhibition. The method, boiled down:
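SYBR Green I DNA fluorescence read-out, ex 485/em 535 nm. Signals were normalized to 0.29 uM artemisinin and DMSO wells, then corrected using vehicle-only plates flanking each stack. Parasite growth ran 72 h in erythrocytes before lysis.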

Assay [9] in a line: qHTS for differential inhibitors of proliferation of Plasmodium falciparum line W2 (AID 1883).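 For activity change, negative = inhibition: 0% = vehicle wells and -100% = control inhibitor wells.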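 Note: parasites grown with compound for 72 h before lysis and staining.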 Note: potency is the fitted concentration of half-maximal effect. The note with it: Potency: Plasmodium falciparum W2 proliferation inhibition.
Assay [10] has as its target Alpha-galactosidase A (Homo sapiens) (UniProt P06280). The assay can be described thus: Counterscreen for Glucocerebrosidase Inhibitors: qHTS Assay for Human alpha-Galactosidase at pH 4.5 (AID 992). Note: 0% is about no effect. Put shortly:
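Human enzyme (2 nM) with 80 uM 4-methylumbelliferyl alpha-D-galactopyranoside in 50 mM citric acid, 0.005% Tween-20, pH 4.5, 20 min at room temperature. Compounds 0.7 nM–77 uM; fluorescence Ex 365/Em 440 after pH 10 stop; AC50 from Hill fits.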

The target of assay [11] is alpha-glucosidase (Oryza sativa, rice) (UniProt Q653V4). The assay can be described thus: Counterscreen for Glucocerebrosidase Inhibitors: qHTS Assay for Rice alpha-Glucosidase at pH 5.0 (AID 997).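 Note: 0% = full activity with enzyme and -100% = basal without enzyme.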 Put shortly:
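Rice alpha-glucosidase (4 nM final) with 400 uM 4-methylumbelliferyl-alpha-D-glucopyranoside in citrate buffer pH 5.0, 20 min at room temperature, stopped at pH 10; fluorescence 365/440 nm, compounds 0.7 nM–77 uM, AC50 from Hill fits.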

The nature of assay [12]: qHTS Assay for Lipid Storage Modulators (AID 1519; calls by dose curve; for activity change, negative = inhibition: % is set by controls: 0 for no effect and ±100 for the full control effect). To be noted: Drosophila S3 cells, BODIPY lipid droplet/cell ratio, laser cytometry, cells loaded with oleic acid. The method, boiled down:
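Cells seeded at 5,000 per well were treated with compounds over a concentration series and loaded with oleic acid (400 uM, as added). Lipid droplet fluorescence (488 nm excitation, 500-530 nm channel) was read by laser-scanning cytometry and normalized to 20 uM Triacsin C.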

Assay [13] can be described thus: Cell Viability - LYMP2-014 (AID 983).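 Note: plate controls were DMSO only for no effect and 92 µM tetraoctylammonium bromide for full effect; nearly all actives have a fitted effect of over 50% in size.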 Put shortly:
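Decrease in intracellular ATP after 24 hr treatment at 37 C, measured by luciferase luminescence, indicated cytotoxicity. Concentration-response data were fitted with the standard Hill equation to give AC50.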

The nature of assay [14]: Cell Viability - LYMP2-016 (AID 984).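 Note: cells exposed to compound for 24 hours at 37 °C; % is set by controls: 0 for no effect and ±100 for the full control effect; nearly all actives have a fitted effect of over 55% in size.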 Put shortly: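 Human lymphoblastoid LYMP2-016 cells, 2500 per well, treated with compounds for 24 h at 37 C. Viability read as intracellular ATP by CellTiter-Glo luminescence after 30 min at room temperature; AC50 from Hill fits of concentration-response.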
The nature of assay [15]: Cell Viability - LYMP2-018 (AID 985).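 Note: compound exposure lasted 24 hr at 37 °C; plate controls were DMSO only for no effect and tetraoctylammonium bromide at 92 µM for full effect; nearly all actives have a fitted effect of over 50% in size.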 The method, boiled down: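 Acute cytotoxicity is scored as a concentration-dependent drop in intracellular ATP after 24 hr exposure of the lymphoblastoid line in complete culture medium, measured by luciferase luminescence. Potency is expressed as AC50 from Hill modelling.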
Assay [16] is described as follows: Cell Viability - LYMP2-022 (AID 987).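 Note: cells exposed to compound for 24 hr; 0% = DMSO alone and full effect = tetraoctylammonium bromide at 92 µM; nearly all actives have a fitted effect of over 55% in size.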 The method, boiled down:
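Acute toxicity in a human lymphoblastoid line is scored as decreased intracellular ATP after 24 hr compound treatment at 37 C. ATP is measured by CellTiter-Glo luminescence; curves are fitted with the Hill equation to give AC50.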

A short description of assay [17]: Cell Viability - LYMP2-026 (AID 989). Note: % is set by controls: 0 for no effect and ±100 for the full control effect; nearly all actives have a fitted effect of over 50% in size. Put shortly: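 Concentration-dependent loss of intracellular ATP in human lymphoblastoid cells after 24 hr at 37 C, quantified by luciferase luminescence. AC50 derived from standard Hill equation.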
The nature of assay [18]: Cell Viability - LYMP1-002 - Assay at 24 hr (AID 993). Note: % is set by controls: 0 for no effect and ±100 for the full control effect. The method, boiled down: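 qHTS, LYMP1-002 lymphoblastoid, 24 h cpd, 37 C, CellTiter-Glo ATP luminescence; AC50 via Hill eq.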
A short description of assay [19]: Cell Viability - LYMP1-002 - Assay at 40 hr (AID 994).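 Note: 0% = DMSO only and full inhibition = 92 µM tetraoctylammonium bromide; nearly all actives have a fitted effect of over 60% in size.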 Put shortly:
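Viability in the human lymphoblastoid line was measured as intracellular ATP via CellTiter-Glo after 40 hr compound exposure. Tetraoctylammonium bromide served as positive control.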

[20] abbreviates: measured here: cell count channel max response.
The mark [21] stands for this setting: measured here: lipid channel max response.

Chain of DNA repair nuclease/redox regulator APEX1 (Homo sapiens) (P27695 whole entry, looked up): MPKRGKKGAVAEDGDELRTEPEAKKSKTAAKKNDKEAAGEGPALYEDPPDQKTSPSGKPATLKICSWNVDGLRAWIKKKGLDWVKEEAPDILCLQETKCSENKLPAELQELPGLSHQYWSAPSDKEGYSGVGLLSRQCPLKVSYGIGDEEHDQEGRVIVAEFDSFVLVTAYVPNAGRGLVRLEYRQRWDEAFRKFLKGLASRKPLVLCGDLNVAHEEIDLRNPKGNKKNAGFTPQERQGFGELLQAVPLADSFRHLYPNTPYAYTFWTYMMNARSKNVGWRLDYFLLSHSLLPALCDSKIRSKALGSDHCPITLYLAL
Chain of Alpha-galactosidase A (Homo sapiens) (P06280 whole entry, looked up): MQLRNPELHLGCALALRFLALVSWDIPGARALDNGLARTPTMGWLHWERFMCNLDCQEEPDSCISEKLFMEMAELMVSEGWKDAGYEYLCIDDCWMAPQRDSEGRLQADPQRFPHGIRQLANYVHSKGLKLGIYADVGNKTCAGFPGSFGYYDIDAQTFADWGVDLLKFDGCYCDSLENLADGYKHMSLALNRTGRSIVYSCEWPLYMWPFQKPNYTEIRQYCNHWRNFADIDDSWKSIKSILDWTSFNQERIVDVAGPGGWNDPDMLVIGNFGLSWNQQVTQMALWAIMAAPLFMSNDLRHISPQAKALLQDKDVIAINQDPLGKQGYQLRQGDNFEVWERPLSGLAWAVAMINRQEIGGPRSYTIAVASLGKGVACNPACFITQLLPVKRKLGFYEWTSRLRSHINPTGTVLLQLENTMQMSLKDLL

In the case of `NS(=O)(=O)c1cc2c(cc1Cl)NC(C1CC3C=CC1C3)NS2(=O)=O` (centres undefined), the Potency entry in [1], in assay [3], in assay [4], in [5], in [6] and in [7] was “inactive” each time. In addition, the Potency result in assay [8] and in assay [9] was “inactive” each time. Moreover, the compound was called inactive in assay [2].
On to `CC(=O)Oc1cc(C(C)C)c(OCCN(C)C)cc1C`, for which the compound was called inactive in [10], in [11] and in assay [2]. For the same compound, the activity change, negative = inhibition in assay [12] (at 25.7 µM (top of the series)) is -0.785% (inactive). Moreover, the max response in [12] (setting [20]) was -9.94%; in assay [12] (setting [21]) it was -5.49%. Also, the Potency result in assay [1], in assay [3], in assay [6] and in [7] was “inactive” each time. Besides, in assay [9], the Potency is 7.94 µM (active).
`Cc1scc2c1N(C(=O)CN1CCN(C)CC1)c1ccccc1NC2=O`: the compound was called inactive in assay [10], in assay [11] and in [2]. Also, the activity change, negative = inhibition in [12] (at 25.7 µM (top of the series)) is -2.57% (inactive); in assay [12] (at 57.5 µM (top of the series)), 0.86% (inactive) and 1.7% (inactive) and 0.0907% (inactive). Besides, in [12] (setting [20]), the max response is -8.48% [middle of 4 runs]. The Potency entry in [1], in assay [3] and in assay [8] was “inactive” in each case.
Turning to `O=C1NCN(c2ccccc2)C12CCN(CCCC(c1ccc(F)cc1)c1ccc(F)cc1)CC2`, in [11], the result was inactive. In addition, in [12] (at 25.7 µM (top of the series)), the activity change, negative = inhibition is -8.24% (inactive). Moreover, the results for the max response in assay [12] (setting [20]) and in assay [12] (setting [21]) were -19.4% and -26.6%, respectively. Besides, the Potency result in [1] is “inactive”. Moreover, the Potency in assay [4] is 4.47 µM (active); in assay [5], 8.91 µM (active); in assay [6], 2 µM (active); in assay [7] it was 10 µM (active); in assay [8], 8.91 µM (active); in assay [9], 2.82 µM (active).
For the compound `NC(Cc1ccc(Cl)cc1)C(=O)O` (centres undefined), the activity change, negative = inhibition in [12] (at 57.5 µM (top of the series)) is 7.45% (inactive). Moreover, the max response in assay [12] (setting [20]) worked out at 16.7%; in assay [12] (setting [21]), 25.4%. The Potency entry in assay [1], in assay [4], in [5], in assay [6], in assay [7] and in [8] was “inactive” in each case. Besides, in [9], the Potency entry is “inactive”.
Take `NC(N)=N/N=C/c1c(Cl)cccc1Cl`: the Potency result in assay [1] and in assay [3] was “inactive” each time. In addition, the compound was classed as inactive in assay [2].
Consider `NC(=O)N1c2ccccc2C=Cc2ccccc21`, for which the compound was classed as inactive in assay [13], in [14], in assay [17], in [10], in [18] and in assay [11]. In addition, the compound was called inactive in [2]. Besides, the Potency entry in [15], in assay [16], in assay [19], in assay [1], in [3] and in assay [4] was “inactive” each time. Moreover, the Potency result in assay [5], in assay [6], in assay [7] and in assay [8] was “inactive” in each case. Further, the activity change, negative = inhibition in assay [12] (at 25.7 µM (top of the series)) is -0.889% (inactive). In addition, the results for the max response in [12] (setting [20]) and in [12] (setting [21]) were -0.817% and -5.44%, respectively.
`CC(=O)Nc1nnc(S(N)(=O)=O)s1`: the compound was called inactive in assay [10], in assay [11] and in assay [2]. Moreover, the Potency entry in assay [1], in assay [3], in assay [4], in assay [5], in assay [6] and in assay [7] was “inactive” in each case. The Potency result in assay [8] and in assay [9] was “inactive” each time.
For the compound `C[N+](C)(C)CCCCCCCCCC[N+](C)(C)C`, the call in [10], in assay [11] and in assay [2] was inactive. Besides, the activity change, negative = inhibition in assay [12] (at 25.7 µM (top of the series)) is -3.64% (inactive). Besides, the max response in assay [12] (setting [20]) is -13.2%; in assay [12] (setting [21]), -14.8%. The Potency entry in assay [3] is “inactive”.
Regarding `NC(=O)c1ncn([C@@H]2O[C@H](CO)[C@@H](O)[C@H]2O)c1O`, the Potency result in assay [1], in assay [3], in [4], in assay [5], in [6] and in assay [7] was “inactive” each time. Also, the Potency result in assay [8] and in assay [9] was “inactive” throughout. In addition, in [2], the compound was classed as inactive.
In the case of `C[N+](C)(C)CCOC(N)=O`, the call in assay [10], in [11] and in assay [2] was inactive. Moreover, in assay [12] (at 25.7 µM (top of the series)), the activity change, negative = inhibition was 1.99% (inactive). Moreover, the results for the max response in assay [12] (setting [20]) and in assay [12] (setting [21]) were 10.4% and 11.4%, respectively. The Potency result in assay [1], in [3], in assay [4], in [5], in assay [6] and in assay [7] was “inactive” throughout. For the same compound, the Potency entry in assay [8] and in [9] was “inactive” each time.

The values are drawn from PubChem BioAssay (NCATS).
